Measured values reported in PubChem BioAssay (NCI).
About 83,000 compounds went through this panel and 20% of them were active in at least one assay; those are over-represented in the sample as a whole.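 Percent growth is the endpoint: 0 to 100 indicates growth inhibition (40 means 60% inhibition), 0 means no net growth, and negative values indicate cell death.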 Calls of active or inactive are those of the source. Rule for the calls: active = growth percent below 10; inactive = the rest.

Experiments:
Assay in all cases: NCI-60 one-dose screen, 48 h (100 = growth as untreated, 0 = no growth, -100 = all killed)
Settings in all cases: 10 µM unless noted
BT-549 breast = tested on: BT-549 breast
MDA-MB-435 melanoma = tested on: MDA-MB-435 melanoma
SW-620 colon = tested on: SW-620 colon
MCF7 breast = tested on: MCF7 breast
HCT-116 colon = tested on: HCT-116 colon
HCC-2998 colon = tested on: HCC-2998 colon
KM12 colon = tested on: KM12 colon

Measured: growth

COc1cc(C2=N/C(=C\c3cc4ccccc4nc3Oc3ccccc3)C(=O)N2C(=N)N)cc(OC)c1OC
inactive: BT-549 breast 32.7% | MDA-MB-435 melanoma 95.2% | SW-620 colon 87.8% | MCF7 breast 75.5% | HCT-116 colon 52.8% | HCC-2998 colon 75.2% | KM12 colon 79.6%

Cc1cc2ccccc2c[n+]1CC(=O)c1ccc(-c2ccccc2)cc1
inactive: BT-549 breast 53.3% | MDA-MB-435 melanoma 66.3% | SW-620 colon 48.5% | MCF7 breast 29.3% | HCT-116 colon 28.4% | HCC-2998 colon 61.8% | KM12 colon 56.7%

CCn1cc(C(=O)O)c(=O)c2cc(F)c(N3CCN(CC(=O)Nc4ccc(/C(C)=N/OC)cc4)CC3)cc21
inactive: BT-549 breast 92.5% | MDA-MB-435 melanoma 102% | SW-620 colon 110% | MCF7 breast 93.8% | HCT-116 colon 104% | HCC-2998 colon 101% | KM12 colon 94.5%

CN(C)CCCn1c2c(c3cc(-c4cccc(S(N)(=O)=O)c4)ccc3c1=O)C(=O)c1ccccc1-2
inactive: BT-549 breast 76.1% | MDA-MB-435 melanoma 80.3% | SW-620 colon 36.8% | MCF7 breast 27.7% | HCC-2998 colon 77.2% | KM12 colon 65.5%
active: HCT-116 colon -82.6%

C=C(C)[C@@H]1CC[C@]2(C(=O)N=C=S)CC[C@]3(C)[C@H](CC[C@@H]4[C@@]5(C)CCC(=O)C(C)(C)[C@@H]5CC[C@]43C)[C@@H]12
inactive: BT-549 breast 47.3% | MDA-MB-435 melanoma 47.1% | SW-620 colon 28.8% | MCF7 breast 16.4% | HCT-116 colon 13.8% | HCC-2998 colon 43.3% | KM12 colon 21.2%

CCCn1c2cc(OCc3cn(-c4ccc(Br)cc4)nn3)ccc2c2ccnc(C)c21
inactive: BT-549 breast 90.2% | MDA-MB-435 melanoma 85.4% | SW-620 colon 47.4% | MCF7 breast 62.4% | HCT-116 colon 54.7% | HCC-2998 colon 83.4% | KM12 colon 67.6%

COc1ccc(NC(=O)c2sc3nc(C)c(C(C)=O)cc3c2N)cc1
inactive: BT-549 breast 86.5% | MDA-MB-435 melanoma 93.2% | SW-620 colon 97% | MCF7 breast 95.7% | HCT-116 colon 88.6% | HCC-2998 colon 103% | KM12 colon 105%

C=C(C)[C@@H]1CC[C@]2(C(=O)OCCOCCOCC[P+](c3ccccc3)(c3ccccc3)c3ccccc3)CC[C@]3(C)[C@H](CC[C@@H]4[C@@]5(C)CC[C@H](OC(=O)C(Cl)Cl)C(C)(C)[C@@H]5CC[C@]43C)[C@@H]12
active: BT-549 breast -89.4% | MDA-MB-435 melanoma -62.5% | SW-620 colon 5.87% | MCF7 breast 1.7% | HCT-116 colon -84.1% | KM12 colon -55.7%
inactive: HCC-2998 colon 12.1%

C#CC[C@@H]1C[C@]2(C)[C@H]3CC[C@@H]4[C@H]5[C@H](C(=C)C)CC[C@]5(C(=O)O)CC[C@@]4(C)[C@]3(C)CC[C@H]2C(C)(C)[C@H]1O
active: HCT-116 colon 9.2%
inactive: BT-549 breast 29% | MDA-MB-435 melanoma 68.5% | SW-620 colon 33.1% | MCF7 breast 34.7% | HCC-2998 colon 64.7% | KM12 colon 24.8%

COc1cc(NC(=O)Nc2cnc(Nc3ccc(N4CCOCC4)cc3)nc2Oc2ccc(C(F)(F)F)cc2)cc(OC)c1
inactive: BT-549 breast 111% | MDA-MB-435 melanoma 107% | SW-620 colon 107% | MCF7 breast 101% | HCT-116 colon 104% | HCC-2998 colon 104% | KM12 colon 103%

COc1ccc(-c2[nH]c3ccccc3c2C=C(C#N)C#N)cc1
inactive: BT-549 breast 45.9% | SW-620 colon 20.5% | MCF7 breast 11.4%
active: MDA-MB-435 melanoma -34.6% | HCT-116 colon 4.01% | HCC-2998 colon -39.2% | KM12 colon 3.41%

Cc1cccc2nc3c(n12)C(=O)C(=O)c1ccccc1-3
inactive: BT-549 breast 78.6% | SW-620 colon 79.4% | MCF7 breast 47.9% | HCT-116 colon 38.7% | HCC-2998 colon 115% | KM12 colon 90.6%
active: MDA-MB-435 melanoma -86%

COc1cccc(NC(=O)Nc2ccc(Oc3ncnc4[nH]c(C)c(C)c34)cc2)c1
inactive: BT-549 breast 99.6% | MDA-MB-435 melanoma 100% | SW-620 colon 81.7% | MCF7 breast 40.9% | HCT-116 colon 81.6% | HCC-2998 colon 103% | KM12 colon 52.2%

CCOc1ccccc1C(=O)/C=C/c1cc2ccccc2[nH]c1=O
active: BT-549 breast -19.2% | MDA-MB-435 melanoma 5.11% | SW-620 colon 4.2% | MCF7 breast 3.4% | HCT-116 colon -64.7% | HCC-2998 colon -97.6% | KM12 colon -45.3%

O=C1NCc2ccc3c(-c4cccc(Cl)c4)c[nH]c3c21
active: MDA-MB-435 melanoma -26.2%
inactive: BT-549 breast 58.5% | SW-620 colon 20.7% | MCF7 breast 17.5% | HCT-116 colon 14.2% | HCC-2998 colon 25.3% | KM12 colon 19.1%

COc1ccc(C(=S)c2cc(OC)c(OC)c(OC)c2)cc1OC(=O)CCl
active: MDA-MB-435 melanoma -8.11% | HCT-116 colon 9.73%
inactive: BT-549 breast 12.1% | SW-620 colon 29.5% | MCF7 breast 15% | HCC-2998 colon 31.2% | KM12 colon 13.9%

COc1ccc(C2N(c3cc(OC)c(OC)c(OC)c3)C(=O)C2(F)F)cc1F (stereo unspecified)
inactive: BT-549 breast 35% | MDA-MB-435 melanoma 12.9% | SW-620 colon 21.2% | MCF7 breast 15.1% | HCC-2998 colon 84.2% | KM12 colon 22.9%
active: HCT-116 colon 5.76%

CCOC(=O)C(=Cc1c(-c2ccccc2)[nH]c2ccccc12)C(=O)OCC
inactive: BT-549 breast 67.1% | MDA-MB-435 melanoma 14.5% | SW-620 colon 53.5% | MCF7 breast 41.6% | HCT-116 colon 41% | HCC-2998 colon 80.7% | KM12 colon 24.1%

COc1ccc(Sc2[nH]c(C(C)=O)c3ccccc23)cc1
inactive: BT-549 breast 50.1% | SW-620 colon 58.6% | MCF7 breast 57.5% | HCT-116 colon 65.3% | HCC-2998 colon 70.2% | KM12 colon 37%
active: MDA-MB-435 melanoma -23.4%

Cc1ccc(CS/C(=C\c2ccc([N+](=O)[O-])cc2)C(=O)c2ccc(F)cc2)cc1
inactive: BT-549 breast 75.8% | MDA-MB-435 melanoma 33.5% | HCC-2998 colon 83.7% | KM12 colon 13.2%
active: SW-620 colon -11.5% | MCF7 breast -4.97% | HCT-116 colon -53.1%

C=C1C(=O)O[C@H]2[C@H]1CC/C(C=Nc1c(N)cc(C(F)(F)F)cc1Br)=C\CC[C@@]1(C)O[C@@H]21
inactive: HCC-2998 colon 34.2% | KM12 colon 30%
active: BT-549 breast -22.6% | MDA-MB-435 melanoma 4.47% | SW-620 colon -63.1% | MCF7 breast -2.09% | HCT-116 colon -80.6%

Nc1c(C(=O)Nc2cccc3ccccc23)sc2nc3c(cc12)CCCCCC3
active: MDA-MB-435 melanoma -39.3% | HCT-116 colon 7.05%
inactive: BT-549 breast 32% | SW-620 colon 22.4% | MCF7 breast 20.6% | HCC-2998 colon 43.3% | KM12 colon 21.9%

C=C1C(=O)O[C@H]2[C@H]1CC/C(COC(=O)/C=C/c1cccnc1)=C\CC[C@@]1(C)O[C@@H]21
inactive: BT-549 breast 20.5% | MDA-MB-435 melanoma 27.7% | MCF7 breast 11.9% | HCC-2998 colon 94.8% | KM12 colon 79.4%
active: SW-620 colon -32% | HCT-116 colon -66.3%

O=C(O)c1cn(C2CC2)c2cc(N3CCN(C(=O)CSc4nnc(-c5ccc(Cl)cc5)n4-c4ccccc4)CC3)c(F)cc2c1=O
inactive: BT-549 breast 99.1% | MDA-MB-435 melanoma 102% | SW-620 colon 109% | MCF7 breast 110% | HCT-116 colon 103% | HCC-2998 colon 102% | KM12 colon 103%

C=CCn1c(CN2CCN(c3cc4c(cc3F)c(=O)c(C(=O)O)cn4C3CC3)CC2)n[nH]c1=S
inactive: BT-549 breast 105% | MDA-MB-435 melanoma 102% | SW-620 colon 105% | MCF7 breast 95.7% | HCT-116 colon 105% | HCC-2998 colon 107% | KM12 colon 99.4%

CC(C)(C#N)c1cc(F)cc(C(=O)Nc2cc(Nc3ncccc3-c3ncnc4nc[nH]c34)ccc2F)c1
inactive: BT-549 breast 39.7% | MDA-MB-435 melanoma 48% | SW-620 colon 28.7% | MCF7 breast 58.1% | HCT-116 colon 19.2% | HCC-2998 colon 27.3% | KM12 colon 36%

CCCCc1nc(Cl)c(C2CC(c3ccc(Cl)cc3)=NN2c2cc(Cl)cc(Cl)c2)[nH]1 (stereo unspecified)
inactive: BT-549 breast 72% | MDA-MB-435 melanoma 83.2% | SW-620 colon 16.8% | MCF7 breast 85.1% | HCT-116 colon 63.9% | HCC-2998 colon 102% | KM12 colon 89%

O=C1Nc2ccc(Cl)cc2/C1=N/c1nc(-c2ccc(Cl)cc2)cs1
inactive: BT-549 breast 17.4% | SW-620 colon 12.9%
active: MDA-MB-435 melanoma -82.3% | MCF7 breast 5.81% | HCT-116 colon 3.16% | HCC-2998 colon 9.52% | KM12 colon 1.73%

CC[C@]12C=CCN3CC[C@@]4(c5cc(NC(=O)CCC(=O)O[C@H]6CC[C@H]7[C@@H]8CC[C@H]9CC(=O)CC[C@]9(C)[C@H]8CC[C@]67C)c(OC)cc5N(C)[C@H]4[C@@](O)(C(=O)OC)[C@@H]1OC(C)=O)[C@@H]32
inactive: BT-549 breast 58.6% | MDA-MB-435 melanoma 76.5% | SW-620 colon 85.6% | MCF7 breast 48.2% | HCT-116 colon 47.5% | HCC-2998 colon 97.5% | KM12 colon 74.2%

Nc1c(C(=O)Nc2ccccn2)sc2nc3c(cc12)CCCCC3
active: MDA-MB-435 melanoma -25.2%
inactive: BT-549 breast 52.6% | SW-620 colon 30% | MCF7 breast 20.1% | HCT-116 colon 17.1% | HCC-2998 colon 30.7% | KM12 colon 18.8%

CC[C@H](Nc1ncnc2nc[nH]c12)c1nc2cccc(CC(=O)c3ccc(C(=O)NO)cc3)c2c(=O)n1-c1ccccc1
inactive: BT-549 breast 85.8% | MDA-MB-435 melanoma 97.6% | SW-620 colon 96.3% | MCF7 breast 77.9% | HCT-116 colon 90.5% | HCC-2998 colon 88.9% | KM12 colon 93.5%

COc1cc(C(=O)N2CCN(c3ccccc3OC)CC2)c(NC(=O)c2cnccn2)cc1OCc1ccccc1
inactive: BT-549 breast 97.6% | MDA-MB-435 melanoma 95.1% | SW-620 colon 101% | MCF7 breast 109% | HCT-116 colon 87.8% | HCC-2998 colon 87.3% | KM12 colon 90.7%

COc1ccc(-c2nnc(N3CCN(C(=O)CN4CCN(c5ccc(OC)cc5)CC4)CC3)nc2-c2ccc(OC)cc2)cc1
inactive: HCC-2998 colon 33.9%
active: BT-549 breast -81.8% | MDA-MB-435 melanoma -68.1% | SW-620 colon -92.5% | MCF7 breast -69.8% | HCT-116 colon -41.1% | KM12 colon -13.1%
